Inconclusive results are not listed. Calls of active or inactive are those of the source. Unless noted, calls come from the whole dose curve; as a rule, active = well fitted curve in the direction sought with a large enough effect; inconclusive = small, poorly fitted or top-dose-only effect, or another doubt; inactive = no such curve, though single readings can be large; an effect the other way counts as inactive or inconclusive.
Test system: not listed separately
Test: Validation screen for small molecules that induce DNA re-replication in SW480 colon adenocarcinoma cells (AID 504364); note: 0% is about no effect
Conditions: DNA re-replication phenotype (high-content imaging); series mostly up to 46.1 µM; activity (re-replication induction): at the top concentration
Method in brief: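 Image-based DNA content read-out: Hoechst stain 40 min, total nuclear fluorescence intensity (ex 405 nm, em 500-530 nm) after 48 h compound exposure of 250 SW480 cells/well at 37 C, 5% CO2, versus DMSO vehicle.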

Row | Compound | activity (re-replication induction)
1 | N[C@H](CO)C(=O)O | -5.13% (inactive)
2 | CC1(C)CCC(NC(=O)[C@@H](N)CCC(=O)O)CC1 | -9.68% (inactive)
3 | Oc1ccc(O)cc1 | -5.66% (inactive)
4 | C[C@@H]1C(=O)NC2=Nc3cccc(Cl)c3CN21 | -2.3% (inactive)
5 | C[N+]1(CCCCC[N+]2(C)CCCC2)CCCC1 | -1.17% (inactive)
6 | O=C1CCC(c2ccc(-n3ccnc3)cc2)=NN1 | -10.7% (inactive)
7 | CNCCC(Oc1ccccc1C)c1ccccc1 (stereo not given) | 20.6% (inactive)
8 | CN=C(NC#N)Nc1ccc(C2=NNC(=O)CC2C)cc1 (stereo not given) | -1.68% (inactive)
9 | CN1C2CCC1CC(OC(=O)c1c[nH]c3ccccc13)C2 (stereo not given) | 7.21% (inactive)
10 | C[C@]12CC[C@@H]3c4ccc(O)cc4CC[C@H]3[C@@H]1CC[C@@H]2O | 13.7% (inactive)
11 | COc1cc(-c2ccc(=O)[nH]n2)ccc1OC(F)F | -9.15% (inactive)
12 | CNCCC=C1c2ccccc2CCc2ccccc21 | 6.07% (inactive)
13 | O=C(O)c1cc2cc(Cc3cccnc3)ccc2o1 | -2.29% (inactive)
14 | CC(C)NC[C@@H](O)COc1cccc2ccccc12 | 2.4% (inactive)
15 | CC(CCc1ccccc1)NCC(O)c1ccc(O)c(C(N)=O)c1 (stereo not given) | 1.45% (inactive)
16 | Nc1cc(Cl)c(NC2=NCCN2)c(Cl)c1 | 0.716% (inactive)
17 | CCC(NC(C)C)C(O)c1ccc(O)c(O)c1 (stereo not given) | -5.42% (inactive)
18 | C1CCc2nnnn2CC1 | -0.609% (inactive)
19 | N[C@@H](Cc1cnc[nH]1)C(=O)O | 12.5% (inactive)
20 | CCCn1c(=O)[nH]c(=O)c2[nH]cnc21 | -6.83% (inactive)
21 | COc1cc(NS(C)(=O)=O)ccc1Nc1c2ccccc2nc2ccccc12 | 0.76% (inactive)
22 | COC(=O)[C@H]1[C@H]2C[C@H]3c4[nH]c5ccccc5c4CCN3C[C@H]2CC[C@@H]1O | -8.72% (inactive)

Target: Peptidyl-prolyl cis-trans isomerase NIMA-interacting 1 (Homo sapiens) (UniProt Q13526)
Test: qHTS Validation Assay to Find Inhibitors of Pin1 (AID 504536; active = well fitted inhibition curve with a large enough effect in the polarisation, with a control signal flat, not every such curve was filed as active; the % refers to the polarisation;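 note: 0% = full Pin1 enzyme wells and -100% = no-enzyme wells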)
Conditions: Pin1 fluorescence polarization peptide binding assay; series mostly up to 57.5 µM; activity, negative = inhibition: at the top concentration
Method in brief: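 Fluorescence polarization competition: compounds (titration) displace HiFluor-488-labeled Pin1-1b peptide from Pin1 (0.3 uM final) in pH 7.5 HEPES buffer with DTT, 10 min at room temperature; %Activity normalized to no-enzyme wells, curves fitted.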

Chain of Peptidyl-prolyl cis-trans isomerase NIMA-interacting 1 (Homo sapiens) (Q13526 whole entry, looked up): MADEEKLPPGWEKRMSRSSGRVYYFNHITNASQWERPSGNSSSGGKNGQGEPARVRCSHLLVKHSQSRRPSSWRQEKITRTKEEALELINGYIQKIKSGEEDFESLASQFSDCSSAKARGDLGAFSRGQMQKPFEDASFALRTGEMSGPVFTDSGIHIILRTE

Row | Compound | activity, negative = inhibition
23 | N[C@H](CO)C(=O)O | -1.8% (inactive)
24 | CC1(C)CCC(NC(=O)[C@@H](N)CCC(=O)O)CC1 | 6.61% (inactive)
25 | COc1cc2c(cc1O)CC[C@@H]1[C@@H]2CC[C@]2(C)[C@@H](O)CC[C@@H]12 | -23.6% (inactive)
26 | C[C@@H]1C(=O)NC2=Nc3cccc(Cl)c3CN21 | -16.6% (inactive)
27 | C[N+]1(CCCCC[N+]2(C)CCCC2)CCCC1 | 0.871% (inactive)
28 | O=C1CCC(c2ccc(-n3ccnc3)cc2)=NN1 | 14.5% (inactive)
29 | CNCCC(Oc1ccccc1C)c1ccccc1 (stereo not given) | -0.622% (inactive)
30 | CN1C2CCC1CC(OC(=O)c1c[nH]c3ccccc13)C2 (stereo not given) | 0.546% (inactive)
31 | C[C@]12CC[C@@H]3c4ccc(O)cc4CC[C@H]3[C@@H]1CC[C@@H]2O | -4.05% (inactive)
32 | CC(=O)O[C@H]1C[C@@H]2CC[C@@H]3[C@H](CC[C@@]4(C)[C@H]3C[C@H]([N+]3(C)CCCCC3)[C@@H]4OC(C)=O)[C@@]2(C)C[C@@H]1[N+]1(C)CCCCC1 | -4.99% (inactive)
33 | CCCC1O[C@@H]2C[C@H]3[C@@H]4CCC5=CC(=O)C=C[C@]5(C)[C@H]4[C@@H](O)C[C@]3(C)[C@]2(C(=O)CO)O1 (stereo not given in full) | -7.43% (inactive)
34 | CNCCC=C1c2ccccc2CCc2ccccc21 | 0.656% (inactive)
35 | O=C(O)c1cc2cc(Cc3cccnc3)ccc2o1 | 3.31% (inactive)
36 | CC(CCc1ccccc1)NCC(O)c1ccc(O)c(C(N)=O)c1 (stereo not given) | -4.28% (inactive)
37 | Nc1cc(Cl)c(NC2=NCCN2)c(Cl)c1 | -0.621% (inactive)
38 | CCC(NC(C)C)C(O)c1ccc(O)c(O)c1 (stereo not given) | 9.68% (inactive)
39 | CC(C)COC(=O)OCN1C(=O)CN(CCN2CC(=O)N(COC(=O)OCC(C)C)C(=O)C2)CC1=O | -1.66% (inactive)
40 | C1CCc2nnnn2CC1 | -0.698% (inactive)
41 | N[C@@H](Cc1cnc[nH]1)C(=O)O | 0.483% (inactive)
42 | CCCn1c(=O)[nH]c(=O)c2[nH]cnc21 | -4.11% (inactive)
43 | COc1cc(NS(C)(=O)=O)ccc1Nc1c2ccccc2nc2ccccc12 | 2.86% (inactive)
44 | COC(=O)[C@H]1[C@H]2C[C@H]3c4[nH]c5ccccc5c4CCN3C[C@H]2CC[C@@H]1O | -8% (inactive)
45 | CC[C@H](C)C(=O)O[C@H]1CCC=C2C=C[C@H](C)[C@H](CC[C@@H]3C[C@@H](O)CC(=O)O3)[C@H]21 | 0.173% (inactive)

Target: Phosphoglycerate kinase, glycosomal (Trypanosoma brucei brucei) (UniProt P07378)
Test: qHTS Validation Assay to Find Inhibitors of Phosphoglycerate Kinase (AID 504547);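 note: control wells lack PGK and mark full inhibition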
Conditions: enzymatic PGK inhibition, coupled luminescence read-out; series mostly up to 57.5 µM; activity, negative = inhibition: at the top concentration
Method in brief: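 In TEA buffer (100mM, pH 7.6) containing 5mM MgCl2 and 0.01% Tween-20, the GAPDH-coupled PGK reaction proceeded for 60 minutes at room temperature before a single luminescence reading using Kinase-Glo Plus.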

Chain of Phosphoglycerate kinase, glycosomal (Trypanosoma brucei brucei) (P07378 whole entry, looked up): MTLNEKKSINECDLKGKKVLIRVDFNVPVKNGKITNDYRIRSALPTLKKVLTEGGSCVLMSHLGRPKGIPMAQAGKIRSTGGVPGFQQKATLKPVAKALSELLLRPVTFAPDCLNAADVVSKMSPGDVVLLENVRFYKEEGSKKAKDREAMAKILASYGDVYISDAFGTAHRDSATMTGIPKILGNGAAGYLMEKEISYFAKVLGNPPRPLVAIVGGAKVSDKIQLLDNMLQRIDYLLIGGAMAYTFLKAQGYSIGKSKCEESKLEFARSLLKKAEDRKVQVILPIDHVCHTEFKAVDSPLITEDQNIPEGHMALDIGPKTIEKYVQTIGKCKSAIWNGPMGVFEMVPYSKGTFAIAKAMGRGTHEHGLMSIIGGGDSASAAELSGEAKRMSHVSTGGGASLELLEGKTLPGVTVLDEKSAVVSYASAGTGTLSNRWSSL

Row | Compound | activity, negative = inhibition
46 | CC(C)C[C@H]1C(=O)N2CCC[C@H]2[C@]2(O)O[C@](NC(=O)[C@@H]3C=C4c5cccc6[nH]c(Br)c(c56)C[C@H]4N(C)C3)(C(C)C)C(=O)N12 | 6.24% (inactive)
47 | N[C@H](CO)C(=O)O | 12.4% (inactive)
48 | CC1(C)CCC(NC(=O)[C@@H](N)CCC(=O)O)CC1 | 5.49% (inactive)
49 | COc1cc2c(cc1O)CC[C@@H]1[C@@H]2CC[C@]2(C)[C@@H](O)CC[C@@H]12 | 0.375% (inactive)
50 | Oc1ccc(O)cc1 | -0.562% (inactive)
51 | C[C@@H]1C(=O)NC2=Nc3cccc(Cl)c3CN21 | 0.189% (inactive)
52 | C[N+]1(CCCCC[N+]2(C)CCCC2)CCCC1 | -0.739% (inactive)
53 | O=C1CCC(c2ccc(-n3ccnc3)cc2)=NN1 | 3.26% (inactive)
54 | CNCCC(Oc1ccccc1C)c1ccccc1 (stereo not given) | 0.285% (inactive)
55 | CN1C2CCC1CC(OC(=O)c1c[nH]c3ccccc13)C2 (stereo not given) | 13.1% (inactive)
56 | C[C@]12CC[C@@H]3c4ccc(O)cc4CC[C@H]3[C@@H]1CC[C@@H]2O | 0.201% (inactive)
57 | CC(=O)O[C@H]1C[C@@H]2CC[C@@H]3[C@H](CC[C@@]4(C)[C@H]3C[C@H]([N+]3(C)CCCCC3)[C@@H]4OC(C)=O)[C@@]2(C)C[C@@H]1[N+]1(C)CCCCC1 | 0.591% (inactive)
58 | CCCC1O[C@@H]2C[C@H]3[C@@H]4CCC5=CC(=O)C=C[C@]5(C)[C@H]4[C@@H](O)C[C@]3(C)[C@]2(C(=O)CO)O1 (stereo not given in full) | -2.2% (inactive)
59 | CNCCC=C1c2ccccc2CCc2ccccc21 | 3.43% (inactive)
60 | O=C(O)c1cc2cc(Cc3cccnc3)ccc2o1 | 7.83% (inactive)
61 | CC(CCc1ccccc1)NCC(O)c1ccc(O)c(C(N)=O)c1 (stereo not given) | 10.7% (inactive)
62 | Nc1cc(Cl)c(NC2=NCCN2)c(Cl)c1 | 1.15% (inactive)
63 | CCC(NC(C)C)C(O)c1ccc(O)c(O)c1 (stereo not given) | 0.121% (inactive)
64 | CC(C)COC(=O)OCN1C(=O)CN(CCN2CC(=O)N(COC(=O)OCC(C)C)C(=O)C2)CC1=O | 8.81% (inactive)
65 | C1CCc2nnnn2CC1 | 4.07% (inactive)
66 | N[C@@H](Cc1cnc[nH]1)C(=O)O | -3.04% (inactive)
67 | CCCn1c(=O)[nH]c(=O)c2[nH]cnc21 | 11.6% (inactive)
68 | COc1cc(NS(C)(=O)=O)ccc1Nc1c2ccccc2nc2ccccc12 | -1.77% (inactive)
69 | COC(=O)[C@H]1[C@H]2C[C@H]3c4[nH]c5ccccc5c4CCN3C[C@H]2CC[C@@H]1O | 3.82% (inactive)
70 | CC[C@H](C)C(=O)O[C@H]1CCC=C2C=C[C@H](C)[C@H](CC[C@@H]3C[C@@H](O)CC(=O)O3)[C@H]21 | 2.7% (inactive)
